The source of these data is PubChem BioAssay (EPA / NIEHS).

Several values for one entry are separate records, joined by “and”; a condition that tells them apart may be missing. Equal values may be shown once. Results filed as inconclusive are left out. Some structures have more than one record in an assay (separate samples or runs), and their calls can disagree. Activity calls are given as the source filed them. The calls were made as follows, unless noted: active = hit-call score of the fitted dose curve at least 0.9, where 1 is the maximum; inconclusive = response in the unintended direction; inactive = score below 0.9.

The target in experiment [1] is Peroxisome proliferator-activated receptor gamma (Homo sapiens) (UniProt P37231). Briefly: ATG_hPPARg_XSP2: Attagene TRANS-FACTORIAL Multi-Species (XSP2) HepG2 Assay for human Peroxisome Proliferator-activated Receptor gamma (PPARg) (AID 2283829).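 Also: actives raise reporter mRNA above DMSO so AC50 reflects PPARg activation.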 An outline of the steps:
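Reporter transcripts were measured by RT-PCR, fluorescent labeling, HpaI digestion and capillary electrophoresis, relative to DMSO, 24 h post-dosing. Transiently transfected HepG2 expressed NR-Gal4 chimeras regulating GAL4-UAS reporters; medium contained 3 nM 6-alpha-fluorotestosterone plus 1.5 nM norgestrel.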

Experiment [2] deals with mouse Peroxisome Proliferator-activated Receptor gamma (PPARg), Pparg (gene 19016) (UniProt P37238). Briefly: ATG_mPPARg_XSP2: Attagene TRANS-FACTORIAL Multi-Species (XSP2) HepG2 Assay for mouse Peroxisome Proliferator-activated Receptor gamma (PPARg) (AID 2283830).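 Also: hits are gains in reporter mRNA above DMSO so AC50 marks activation.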 An outline of the steps: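 HepG2 cells transiently transfected with GAL4-UAS reporter units for chimeric NR-Gal4 proteins including mouse PPARg, exposed 24 h; medium contained 3 nM 6-alpha-fluorotestosterone and 1.5 nM norgestrel. Reporter mRNA quantified by RT-PCR, HpaI digestion and capillary electrophoresis, vs DMSO.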
mouse Peroxisome Proliferator-activated Receptor gamma (PPARg), Pparg (gene 19016), sequence (P37238 whole entry, looked up, the tested form may be a part): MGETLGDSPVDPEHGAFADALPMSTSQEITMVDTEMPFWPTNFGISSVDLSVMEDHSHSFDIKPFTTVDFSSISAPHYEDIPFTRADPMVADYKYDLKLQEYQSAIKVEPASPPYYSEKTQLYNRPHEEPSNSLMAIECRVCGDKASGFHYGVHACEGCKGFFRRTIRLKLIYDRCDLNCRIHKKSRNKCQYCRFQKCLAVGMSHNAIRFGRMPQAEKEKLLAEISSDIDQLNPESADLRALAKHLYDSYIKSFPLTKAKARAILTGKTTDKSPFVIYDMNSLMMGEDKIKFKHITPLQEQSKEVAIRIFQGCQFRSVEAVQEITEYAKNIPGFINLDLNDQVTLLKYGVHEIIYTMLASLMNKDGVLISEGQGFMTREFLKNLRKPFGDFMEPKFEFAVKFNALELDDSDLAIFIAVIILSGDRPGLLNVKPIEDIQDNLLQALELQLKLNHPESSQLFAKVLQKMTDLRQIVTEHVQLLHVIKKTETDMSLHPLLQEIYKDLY

The target in experiment [3] is Nuclear receptor subfamily 1 group I member 2 (Mus musculus) (UniProt O54915). In words: ATG_mPXR_XSP2: Attagene TRANS-FACTORIAL Multi-Species (XSP1) HepG2 Assay for mouse Pregnane X Receptor (PXR) (AID 2283831). In outline: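 Reporter transcripts measured after 24 h dosing by RT-PCR with 6-FAM labelling, HpaI digestion and capillary electrophoresis. Transiently transfected HepG2 with NR-Gal4 chimeras; increase over DMSO baseline scored.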
Nuclear receptor subfamily 1 group I member 2 (Mus musculus), sequence (O54915 whole entry, looked up, the tested form may be a part): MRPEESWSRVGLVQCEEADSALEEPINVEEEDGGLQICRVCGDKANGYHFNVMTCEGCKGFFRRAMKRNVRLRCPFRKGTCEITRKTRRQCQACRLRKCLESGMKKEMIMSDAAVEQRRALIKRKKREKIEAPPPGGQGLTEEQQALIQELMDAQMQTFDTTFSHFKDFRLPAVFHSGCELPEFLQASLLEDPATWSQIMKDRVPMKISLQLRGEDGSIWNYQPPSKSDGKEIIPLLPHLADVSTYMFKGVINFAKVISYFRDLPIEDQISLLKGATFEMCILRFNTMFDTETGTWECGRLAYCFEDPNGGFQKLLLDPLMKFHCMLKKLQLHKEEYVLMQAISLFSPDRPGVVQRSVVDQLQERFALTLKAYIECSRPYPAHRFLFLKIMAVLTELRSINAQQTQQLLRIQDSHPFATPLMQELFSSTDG

Experiment [4] concerns the target zebrafish Thyroid Hormone Receptor alpha (TRa), thraa (gene 30670) (UniProt Q98867). Briefly: ATG_zfTRa_XSP2: Attagene TRANS-FACTORIAL Multi-Species (XSP1) HepG2 Assay for zebrafish Thyroid Hormone Receptor alpha (TRa) (AID 2283832).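 Also: actives raise zebrafish TRa-Gal4 reporter transcript above DMSO baseline.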 In outline:
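Chimeric receptor-Gal4 activity was assessed in transfected human liver HepG2 cells 24 h after dosing, using reporter transcript levels detected by RT-PCR and capillary electrophoresis. DMSO served as baseline.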

Experiment [5] deals with zebrafish Peroxisome Proliferator-activated Receptor gamma (PPARg), gene 557037. In words: ATG_zfPPARg_XSP2: Attagene TRANS-FACTORIAL Multi-Species (XSP2) HepG2 Assay for zebrafish Peroxisome Proliferator-activated Receptor gamma (PPARg) (AID 2283833).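 Also: actives increase reporter signal over DMSO so AC50 reflects activation.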 An outline of the steps: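 After 24 h chemical exposure, RNA from transiently transfected HepG2 (chimeric NR-Gal4 TRANS reporters) was reverse-transcribed, PCR-amplified, 6-FAM-labelled, HpaI-cut and sized by capillary electrophoresis. Induction was scored in the positive direction relative to DMSO.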

In experiment [6] the test system is turtle Thyroid Hormone Receptor, alpha (TRa), gene 101949057. Briefly: ATG_trTRa_XSP2: Attagene TRANS-FACTORIAL Multi-Species (XSP1) HepG2 Assay for turtle Thyroid Hormone Receptor, alpha (TRa) (AID 2283834).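 Also: hits raise reporter mRNA over the DMSO baseline so AC50 marks activators.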 In outline: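 Turtle TRa-Gal4 chimera activity in transfected human HepG2 cells: reporter transcripts quantified by RT-PCR, 6-FAM labelling and capillary electrophoresis 24 h post-dosing; positive direction versus DMSO, medium containing 3 nM 6-alpha-fluorotestosterone and 1.5 nM norgestrel.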

A short description of experiment [7]: ATG_M_61_XSP2: Attagene TRANS-FACTORIAL Multi-Species (XSP2) HepG2 Assay for M61 Transcription Factor (Internal Marker) (AID 2283835; active = hit-call score of the fitted dose curve at least 0.9, where 1 is the maximum; inactive = score below 0.9;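 also: reporter mRNA of an internal background marker read by RT-PCR and capillary electrophoresis; active means a rise in signal above the DMSO baseline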). In outline: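 First, HepG2 cells are transfected with reporter units under GAL4-UAS control. Next, chemicals are applied for 24 h. Then total RNA is reverse-transcribed, amplified, fluorescently labelled and sized by capillary electrophoresis, with gain of signal scored against DMSO.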

Experiment [8] has as its target zebrafish Thyroid Hormone Receptor beta (TRb), thrb (gene 30607) (UniProt Q9PVE4). In words: ATG_zfTRb_XSP2: Attagene TRANS-FACTORIAL Multi-Species (XSP1) HepG2 Assay for zebrafish Thyroid Hormone Receptor beta (TRb) (AID 2283836). An outline of the steps: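 Fluorescence of labelled reporter cDNA fragments, separated by capillary electrophoresis, gives mRNA induction from exogenous NR-Gal4 chimeras in transiently transfected HepG2 cells after 24 h dosing; 3 nM 6-alpha-fluorotestosterone and 1.5 nM norgestrel included in the run.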

Experiment [9] can be described thus: ATG_XTT_Cytotoxicity_XSP2: Cytotoxicity Assessment in the Attagene TRANS-FACTORIAL Multi-Species (XSP2) HepG2 Assay (AID 2283837). In outline:
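HepG2 cells, transiently transfected with multiple reporter constructs, exposed to chemical for 24 h. Cell number assessed with XTT fluorescence read-out; loss of signal fitted relative to DMSO.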

Experiment [10] deals with human Thyroid hormone Receptor alpha (TRa), THRA (gene 7067) (UniProt P10827). Briefly: ATG_hTRa_XSP2: Attagene TRANS-FACTORIAL Multi-Species (XSP2) HepG2 Assay for human Thyroid hormone Receptor alpha (TRa) (AID 2283838). An outline of the steps:
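HepG2 cells transiently transfected with multiplexed GAL4-UAS reporter units and exogenous NR-GAL4 chimeras; 24 h chemical exposure with 3 nM 6-alpha-fluorotestosterone and 1.5 nM norgestrel present. Reporter mRNA measured by RT-PCR, FAM labelling, HpaI digestion, capillary electrophoresis; gain-of-signal versus DMSO.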

zebrafish Thyroid Hormone Receptor beta (TRb), thrb (gene 30607), sequence (Q9PVE4 whole entry, looked up, the tested form may be a part): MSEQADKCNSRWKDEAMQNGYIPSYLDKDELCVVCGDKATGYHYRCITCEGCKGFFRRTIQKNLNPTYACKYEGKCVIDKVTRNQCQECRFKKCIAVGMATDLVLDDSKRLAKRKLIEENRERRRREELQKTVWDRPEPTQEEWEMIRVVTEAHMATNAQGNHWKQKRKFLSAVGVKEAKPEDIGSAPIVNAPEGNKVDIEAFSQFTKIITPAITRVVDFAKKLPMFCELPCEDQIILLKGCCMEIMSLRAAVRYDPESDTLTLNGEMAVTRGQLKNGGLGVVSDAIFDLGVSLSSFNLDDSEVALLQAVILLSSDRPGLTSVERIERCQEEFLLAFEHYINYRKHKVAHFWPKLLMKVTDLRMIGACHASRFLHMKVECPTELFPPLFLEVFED
zebrafish Thyroid Hormone Receptor alpha (TRa), thraa (gene 30670), sequence (Q98867 whole entry, looked up, the tested form may be a part): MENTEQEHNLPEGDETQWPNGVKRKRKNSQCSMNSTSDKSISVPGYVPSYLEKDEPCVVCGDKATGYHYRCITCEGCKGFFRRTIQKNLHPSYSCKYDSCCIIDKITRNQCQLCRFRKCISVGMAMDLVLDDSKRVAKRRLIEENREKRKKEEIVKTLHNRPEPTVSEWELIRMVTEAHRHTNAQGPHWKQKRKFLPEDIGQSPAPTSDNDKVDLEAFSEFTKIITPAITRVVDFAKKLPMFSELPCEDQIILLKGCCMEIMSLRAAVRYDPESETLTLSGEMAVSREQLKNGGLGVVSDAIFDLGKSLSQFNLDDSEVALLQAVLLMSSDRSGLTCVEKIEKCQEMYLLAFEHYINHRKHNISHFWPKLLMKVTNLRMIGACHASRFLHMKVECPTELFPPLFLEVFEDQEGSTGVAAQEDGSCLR
human Thyroid hormone Receptor alpha (TRa), THRA (gene 7067), sequence (P10827 whole entry, looked up, the tested form may be a part): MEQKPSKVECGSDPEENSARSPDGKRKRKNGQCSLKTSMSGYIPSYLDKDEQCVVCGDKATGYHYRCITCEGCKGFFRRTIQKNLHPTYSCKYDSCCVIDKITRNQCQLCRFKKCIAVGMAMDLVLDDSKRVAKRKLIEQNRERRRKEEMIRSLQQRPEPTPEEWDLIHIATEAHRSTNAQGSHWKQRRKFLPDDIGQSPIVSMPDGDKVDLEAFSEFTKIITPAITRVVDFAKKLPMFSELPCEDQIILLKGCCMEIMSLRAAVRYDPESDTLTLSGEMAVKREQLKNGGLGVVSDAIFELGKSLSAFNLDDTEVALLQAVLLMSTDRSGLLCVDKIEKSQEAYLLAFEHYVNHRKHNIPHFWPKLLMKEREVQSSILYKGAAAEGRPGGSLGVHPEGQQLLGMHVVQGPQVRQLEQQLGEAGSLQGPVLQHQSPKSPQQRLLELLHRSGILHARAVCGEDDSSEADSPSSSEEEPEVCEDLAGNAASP
Peroxisome proliferator-activated receptor gamma (Homo sapiens), sequence (P37231 whole entry, looked up, the tested form may be a part): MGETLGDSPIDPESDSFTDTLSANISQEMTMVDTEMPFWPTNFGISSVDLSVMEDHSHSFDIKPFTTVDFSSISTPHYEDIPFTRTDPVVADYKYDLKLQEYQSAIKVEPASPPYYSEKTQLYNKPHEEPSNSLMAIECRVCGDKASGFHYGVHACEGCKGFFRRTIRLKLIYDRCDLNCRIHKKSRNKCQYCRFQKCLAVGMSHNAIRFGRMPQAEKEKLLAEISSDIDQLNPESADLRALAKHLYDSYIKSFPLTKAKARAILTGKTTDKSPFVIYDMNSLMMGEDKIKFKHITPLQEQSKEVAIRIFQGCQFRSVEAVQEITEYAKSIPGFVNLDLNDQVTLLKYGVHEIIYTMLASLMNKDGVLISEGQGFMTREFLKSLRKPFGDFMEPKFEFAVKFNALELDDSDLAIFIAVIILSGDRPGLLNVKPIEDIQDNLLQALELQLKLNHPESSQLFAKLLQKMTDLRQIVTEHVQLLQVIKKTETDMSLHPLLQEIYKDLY

Turning to `c1ccc2c(c1)Nc1ccccc1S2`, the AC50 (commonly the concentration giving half of the maximal activity seen) in [1] is 22.2 µM (active) and 21.7 µM (active); in experiment [2] it was 27.6 µM (active) and 21.1 µM (active); in experiment [3], 4.49 µM (active). The result in experiment [3], in experiment [4], in [5], in [6], in [7] and in experiment [8] was inactive. In addition, the compound was classed as inactive in experiment [9] and in experiment [10].

`CCC(C)(C)c1ccc(O)cc1`: the compound was classed as inactive in experiment [1], in experiment [2], in experiment [3], in experiment [4], in experiment [8] and in experiment [9]. Moreover, in experiment [5], the AC50 was 165 µM (active) and 100 µM (active).

For `O=S(=O)(c1ccc(O)cc1)c1ccc(O)cc1`, the AC50 in experiment [1] is 8.88 µM (active) and 28.6 µM (active); in experiment [2], 33.1 µM (active) and 63.1 µM (active). The result in experiment [3], in experiment [4], in experiment [6], in experiment [7], in [8] and in experiment [9] was inactive. Also, in experiment [10], the call was inactive.

Consider `O=P(Oc1ccccc1)(Oc1ccccc1)Oc1ccccc1`, for which the AC50 in experiment [1] was 4.79 µM (active); in [2] it was 5.79 µM (active); in experiment [3], 0.303 µM (active); in [5] it was 9.78 µM (active). Besides, the compound was called inactive in experiment [4], in experiment [6], in [7] and in experiment [8].

On to `CC(C)(C)c1ccc(O)cc1`, for which the compound was called inactive in experiment [1], in [2], in [4], in [5], in experiment [6] and in [7]. The call in experiment [8] was inactive.

On to `CCCCc1ccc(O)cc1`, for which the AC50 in [1] was 100 µM (active); in experiment [2] it was 74.6 µM (active) and 93.5 µM (active). For the same compound, the compound was classed as inactive in experiment [3], in [4], in experiment [5], in experiment [7], in [8] and in experiment [9]. For the same compound, the compound was classed as inactive in [10].
